Format in all cases: functional
Assay [1] addresses Solute carrier family 2, facilitated glucose transporter member 1 (Homo sapiens) (UniProt P11166). The experiment in a line: ST_JUDE_LEISH: Cytotoxicity at 2uM final concentration against transgenic Leishmania Mexicana promastigotes LmGLUT1 that are glucose transport deficient and complemented with the human glucose transporter GLUT1. Activity is measured by DNA content using SYBR green in vitro.

Assay [2] has as its target Hexose transporter 1 (Plasmodium falciparum) (UniProt O97467). The experiment in a line: ST_JUDE_LEISH: Cytotoxicity at 2uM final concentration against transgenic Leishmania Mexicana promastigotes LmPfHT that are glucose transport deficient and complemented with the Plasmodium falciparum hexose transporter. Activity is measured by DNA content using SYBR green in vitro.

For assay [3], the target named is Glucose transporter (Leishmania mexicana) (UniProt O61059). Put plainly: ST_JUDE_LEISH: Cytotoxicity at 2uM final concentration against transgenic Leishmania Mexicana promastigotes LmGT2 that are glucose transport deficient and complemented with the L. Mexicana glucose transporter 2. Activity is measured by DNA content using SYBR green in vitro.

Chain of Solute carrier family 2, facilitated glucose transporter member 1 (Homo sapiens) (P11166 whole entry): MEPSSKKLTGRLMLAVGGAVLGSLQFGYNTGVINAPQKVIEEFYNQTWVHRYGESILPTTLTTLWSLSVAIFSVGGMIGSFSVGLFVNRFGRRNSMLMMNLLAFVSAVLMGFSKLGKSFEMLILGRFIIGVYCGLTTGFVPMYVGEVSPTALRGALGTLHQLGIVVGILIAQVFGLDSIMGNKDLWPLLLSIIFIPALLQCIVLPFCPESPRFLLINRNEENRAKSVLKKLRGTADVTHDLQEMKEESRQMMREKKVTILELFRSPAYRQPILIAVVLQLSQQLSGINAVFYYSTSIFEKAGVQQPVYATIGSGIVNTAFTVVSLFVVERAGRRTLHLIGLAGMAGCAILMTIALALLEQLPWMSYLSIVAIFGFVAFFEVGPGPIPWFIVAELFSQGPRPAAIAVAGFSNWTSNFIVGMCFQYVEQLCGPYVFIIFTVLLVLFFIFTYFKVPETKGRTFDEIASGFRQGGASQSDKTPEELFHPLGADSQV

`Cc1ccc(Oc2ccc(CNc3nc(Nc4cccc(F)c4)nc(Nc4cccc(F)c4)n3)cc2)cc1`: the inhibition in assay [1] was found to be 8.54%; in assay [2] it was 8.04%; in assay [3], 4.75%.

On to `Cc1onc(-c2ccc(Cl)cc2)c1-c1ccnn1S(=O)(=O)c1ccc(Cl)cc1`, for which the values for the inhibition in assay [1], in assay [2] and in assay [3] were -0.16%, 4.29% and 1.91%, respectively.

Take `COc1ccc(CNC2CCN(C)CC2)cc1-c1ccc(S(=O)(=O)NCCc2ccccn2)cc1`: the figures for the inhibition in assay [1], in assay [2] and in assay [3] were -0.85%, 0.85% and -0.1%, respectively.

With `COc1ccc(CNc2nc(Nc3cccc(C#N)c3)nc(Nc3cccc(C#N)c3)n2)cc1Cl`, the results for the inhibition in assay [1], in assay [2] and in assay [3] were 3.25%, 0.95% and -1.38%, respectively.

Regarding `Cc1cccc2nc(-c3cccc(-c4cccc(NC(=O)CCc5c[nH]cn5)c4)c3)[nH]c12`, the results for the inhibition in assay [1], in assay [2] and in assay [3] were 0.79%, 0.27% and 1.56%, respectively.

Consider `CCCc1cc(NCC)nc(Nc2ccc(C)cc2)n1`, for which the inhibition in assay [1] is 23.6%; in assay [2] it was 7.16%; in assay [3], 4.06%.

`COc1ccc2c(CCNc3nc(SC)ncc3C(=O)NCCc3ccc(F)cc3)c[nH]c2c1`: the inhibition in assay [1] came to 2.09%; in assay [2], 0.58%; in assay [3], 1.11%.

Consider `CCCCOC(=O)C1=C(C)NC2=C(C(=O)CCC2)C1c1ccc(OC)c(Br)c1` (stereo not given), for which the values for the inhibition in assay [1], in assay [2] and in assay [3] were 0.77%, -0.81% and -1.96%, respectively.

Consider `Nc1c2c(nc3cc(NC(=O)c4ccc([N+](=O)[O-])cc4)ccc13)CCCC2`, for which the figures for the inhibition in assay [1], in assay [2] and in assay [3] were 5.2%, 9.51% and 4.23%, respectively.

For the compound `CCCC1N=C(N)N=C(N)N1c1ccccc1` (stereo not given), the inhibition in assay [1] is 2.1%; in assay [2], -1.28%; in assay [3], 0.53%.

Turning to `CC(=O)N[C@H](C(=O)Nc1cccc(-c2ccc(-c3nc4cccc(C)c4[nH]3)s2)c1)C(C)C`, the inhibition turned out to be 3.65% in assay [1], 2.85% in assay [2] and 2.08% in assay [3].

Regarding `N#Cc1ccc(-n2cc(C(=O)Nc3ccc4c(c3)CCN(C3CCC3)CC4)c(C(F)(F)F)n2)cc1`, the inhibition worked out at 7.01% in assay [1], 6.79% in assay [2] and 4.42% in assay [3].

Regarding `COC(=O)c1cccc(CNCc2ccc(-c3cccc(-c4nc5cc(C(F)(F)F)ccc5[nH]4)c3)cc2)c1`, the inhibition in assay [1] was 11.9%; in assay [2] it was 11%; in assay [3], 11.5%.

On to `CCN(CC)Cc1cc(Nc2c3ccc(Cl)cc3nc3cccc(OC)c23)ccc1O`, for which the inhibition in assay [1] was 7.41%; in assay [2] it was 11.1%; in assay [3] it was 5%.

Regarding `COc1ccc2nccc([C@@H](O)CN3CCC(NCc4nc5ccccc5[nH]4)CC3)c2c1`, the inhibition in assay [1] was 1.84%; in assay [2], -0.18%; in assay [3] it was -0.97%.

Consider `FC(F)(F)c1ccc2[nH]c(-c3ccc(-c4ccc(CNCCc5ccncc5)cc4)cc3)nc2c1`, for which the inhibition in assay [1] is 1.37%; in assay [2], -3.26%; in assay [3] it was 0.57%.

With `Cc1sc(N2CCCCC2)nc1C(=O)Nc1ccc(F)cc1C(F)(F)F`, the results for the inhibition in assay [1], in assay [2] and in assay [3] were 3.13%, -1.54% and 0.73%, respectively.

With `COc1ccccc1NC(=O)CSc1nc2cccnc2n1-c1ccccc1OC`, the inhibition in assay [1] amounted to 0.89%; in assay [2] it was 2.24%; in assay [3], 0.14%.

Turning to `COc1ccccc1CNC(=O)C(=O)Nc1c(-c2ccccc2)[nH]c2ccccc12`, the inhibition in assay [1] was -3.25%; in assay [2], -4.12%; in assay [3] it was -1.57%.

Consider `CCCCNc1c(C(=O)OCC)c(C)nc2c1[nH]c1ccccc12`, for which the inhibition in assay [1] was 3.19%; in assay [2] it was 4.14%; in assay [3], -0.65%.

For the compound `O=C(NCCCCN1CCC(c2ccc3c(c2OCCN2CCCC2=O)CCCC3)CC1)c1ccc(-c2ccc(C(F)(F)F)cc2)cc1`, the figures for the inhibition in assay [1], in assay [2] and in assay [3] were -1.16%, 0.75% and -0.45%, respectively.

Take `O=C(NCCN1CCCC1)c1cccc(-c2ccc(-c3nc4ccccc4[nH]3)cc2)c1`: the inhibition amounted to 3.79% in assay [1], 5.32% in assay [2] and 4.26% in assay [3].

Take `NCC1CCCN1Cc1ccc(-c2cccc(-c3nc4cc(C(F)(F)F)ccc4[nH]3)c2)cc1` (stereo not given): the results for the inhibition in assay [1], in assay [2] and in assay [3] were 1.03%, 1.99% and 3.17%, respectively.

As to `Cc1ccc(Nc2nc(C)cc(Nc3cccc(NS(C)(=O)=O)c3)n2)cc1`, the results for the inhibition in assay [1], in assay [2] and in assay [3] were 11.5%, 12.5% and 9.23%, respectively.

`CCNc1cc(C)nc(Nc2ccc(NS(=O)(=O)c3cc(OC)ccc3OC)cc2)n1`: the inhibition worked out at 16.8% in assay [1], 12.1% in assay [2] and 5.24% in assay [3].

Regarding `COc1cccc(-c2cc(C(=O)Nc3cc(Oc4ccc(O)cc4)cc([N+](=O)[O-])c3)on2)c1`, the inhibition in assay [1] is 9.09%; in assay [2], 8.76%; in assay [3] it was 3.98%.

In the case of `O=C(N[C@@H](CC1CCCCC1)C(=O)NC1CCCc2ccccc21)c1ccc(O)c(-c2ccc(Cl)c(Cl)c2)c1` (stereo not given in full), the inhibition came out at 1.23% in assay [1], 0.75% in assay [2] and 0.12% in assay [3].

Regarding `c1cc(CN2CCc3ccccc3CC2)cc(-c2c[nH]c3nc(NC4CCCC4)ncc23)c1`, the inhibition was -0.02% in assay [1], -0.68% in assay [2] and 0.91% in assay [3].

In the case of `[O-][s+]1c(Cl)c(-c2ccc(Cl)cc2)c2ccc(Cl)cc21` (stereo not given), the inhibition in assay [1] was 6.36%; in assay [2] it was 8.82%; in assay [3], 3.59%.

For the compound `O=C(Nc1cc(Cl)ccc1O)c1ccc(Oc2ccc(C(=O)Nc3cc(Cl)ccc3O)cc2)cc1`, the inhibition in assay [1] was -1.36%; in assay [2], -1.96%; in assay [3], -1%.

On to `O=C(Nc1cccc(CN2CCCN(Cc3cccc(Cl)c3)CC2)c1)c1ccc(Br)cc1`, for which the values for the inhibition in assay [1], in assay [2] and in assay [3] were 7.66%, 7.39% and 9.96%, respectively.

`Cc1cccc(OC2CCN(c3ncc(C(=O)NCCCN4CCCC4=O)cc3Cl)CC2)c1`: the inhibition is 0.59% in assay [1], 2.47% in assay [2] and 0.99% in assay [3].

For the compound `Cc1c(CN2CCC(N3CCC(C(=O)NC4CC4)CC3)CC2)[nH]c2c(Cl)cccc12`, the inhibition in assay [1] stood at 9.37%; in assay [2], 11.6%; in assay [3], 9.75%.

In the case of `COc1ccc2ncc(F)c(CCN3CCC[C@H](CNCc4ccc5c(n4)NC(=O)CS5)C3)c2n1`, the inhibition in assay [1] turned out to be 5.76%; in assay [2], 5.3%; in assay [3], 0.75%.

With `Nc1ccc(Oc2ccc(Cc3cnc(N)nc3N)cc2)cc1`, the inhibition in assay [1] turned out to be 3.93%; in assay [2], 4.16%; in assay [3] it was 3.87%.

Broadly, the inhibition is the change of the read-out against control, counted positive when it falls.

The record behind these values is ChEMBL document CHEMBL3433997, “St. Jude Leishmania screening dataset” (2016).
